Values joined by “and” are separate entries in the source; they are usually repeats but may differ in a detail not shown here. Identical values can stand only once. Active and inactive are the calls of the source. Rule for the calls: active = hit-call score of the fitted dose curve at least 0.9, where 1 is the maximum; inactive = score below 0.9.
Test: BSK_hDFCGF_Proliferation: Cell Proliferation Assessment in the BioMAP Diversity Plus: hDFCGF Assay (AID 2283059);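 note: curves fitted for both rise and fall of signal versus DMSO baseline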
Conditions: primary human foreskin fibroblasts
Description: BSK_hDFCGF is a cell-based, multiplexed-readout assay that uses foreskin fibroblast, a human skin primary cell, with measurements taken at 24 hours after chemical dosing in a 96-well plate.BSK_hDFCGF_Proliferation is an assay component measured in the BSK_hDFCGF assay. It measures […] related to cell proliferation using Sulforhodamine staining technology.Data from the assay component BSK_hDFCGF_Proliferation was analyzed into 1 assay endpoint. This assay endpoint, BSK_hDFCGF_Proliferation, was analyzed with bidirectional fitting relative to DMSO as the negative control and baseline of activity. Using a type of viability reporter, measures of total protein for gain or loss-of-signal activity can be used to understand the viability at the cellular-level. Furthermore, this assay endpoint can be referred to as a secondary readout, because this assay has produced multiple assay endpoints where this one serves a viability function. To generalize the intended target to other relatable targets, this assay endpoint is annotated to the cell cycle intended target family, where the subfamily is proliferation.
The levels of cell surface (or secreted, indicated by the prefix "s") biomarker endpoints were measured by ELISA. Overt cytotoxicity to cells in confluent adherent cultures (all systems other than the BT system) was assessed by measuring total protein levels using sulforhodamine B (SRB) staining in parallel cultures at the time of biomarker measurements, indicated as SRB endpoints. For proliferation assays for adherent cell types, individual cell types are cultured at sub-confluence and relative cell numbers quantified by SRB staining at time points optimized for each system (48 h: 3C and CASM3C systems; 72 h: BT and HDF3CGF systems; 96 h: SAg system). SRB was performed by staining cells with 0.1% SRB after fixation with 10% TCA and reading wells at 560 nm.Viability and proliferation of PBMC (T cells) was quantified by Alamar Blue reduction for the SAg and BT systems. For PBMC viability (referred to as PBMC Cytotoxicity within the assay endpoint names), cells were plated (75,000/well in a 96-well plate) and then chemical samples added for 1 h before addition of activators, SEB and TSST-1 (20 ng/mL final concentration each). Cells were incubated for 90 h. Then, Alamar Blue (20 uL/well) (Invitrogen, Cat DAL1100) was added for 6 h, and the plates were read with a fluorescence microplate reader at 546/580 nm (excitation/emission). For PBMC proliferation, cells were plated and activated as above but incubated for only 16 h prior to addition of Alamar Blue. Plates were read after 6 h.

Compound | outcome | AC50
CN(C)CCC(c1ccc(Cl)cc1)c1ccccn1 (configuration not stated) | inactive | 
CC[N+](CC)(CC(=O)Nc1c(C)cccc1C)Cc1ccccc1 (tested in a mixture with another compound) | inactive | 
CCCCC(CC)COC(=O)C=Cc1ccc(OC)cc1 (configuration not stated) |  | 13.2 µM (active) and 11.7 µM (active)
COc1cc(CNC(=O)CCCC/C=C/C(C)C)ccc1O |  | 1.26 µM (active) and 1.37 µM (active)
OC(C(F)(F)F)(C(F)(F)F)C(O)(C(F)(F)F)C(F)(F)F |  | 15.5 µM (active) and 16.8 µM (active)
Cc1cc(-n2nc3ccc(Cl)cc3n2)c(O)c(C(C)(C)C)c1 | inactive | 
CCCCCCC(O)CCCCCCCCCCC(=O)OC (configuration not stated) |  | 4.09 µM (active)
CCC[Si](OC(C)=O)(OC(C)=O)OC(C)=O | inactive | 
Sc1nc2ccccc2s1 | inactive | 
CN(C)c1ccc(C(c2ccccc2)c2ccc(N(C)C)cc2)cc1 |  | 3.87 µM (active)
CCC(C)=NO | inactive | 
CC[N+](CC)(CC(=O)Nc1c(C)cccc1C)Cc1ccccc1 | inactive | 
CCCCCCCCCC/C=C/C1CC(=O)OC1=O (configuration not stated) | inactive | 
C1CN(CCOCCN2CCOCC2)CCO1 | inactive | 
O=[N+]([O-])c1cc(S(=O)(=O)Nc2ccccc2)ccc1Nc1ccccc1 |  | 14 µM (active) and 14.3 µM (active)
COC(=O)/C=C\C(=O)OC | inactive | 
CCCCCCCCCCC1CO1 (configuration not stated) |  | 20 µM (active)
Cc1cccnc1 | inactive | 
COc1ccccc1Oc1c(NS(=O)(=O)c2ccc(C(C)(C)C)cc2)nc(-c2ncccn2)nc1OCCO |  | 20 µM (active) and 15.3 µM (active)
CN(C)Cc1cc(C(C)(C)C)c(O)c(C(C)(C)C)c1 |  | 23.9 µM (active) and 24.5 µM (active)
CC(C)C1OCCN1CCOC(=O)NCCCCCCNC(=O)OCCN1CCOC1C(C)C (configuration not stated) | inactive | 
COc1ccc(C(=O)c2ccccc2O)c(O)c1 |  | 25.3 µM (active) and 27 µM (active)
Cc1c(C(N)=O)cc([N+](=O)[O-])cc1[N+](=O)[O-] | inactive | 
CCCCCCCCCCCCCCCCCC[N+](C)(C)C |  | 0.388 µM (active)
Oc1cccc2ccccc12 |  | 13.3 µM (active)
CC(C)CC(=O)CC(C)CC(C)C (configuration not stated) |  | 39.5 µM (active)
O=C(C(=O)c1ccccc1)c1ccccc1 | inactive | 

From PubChem BioAssay (EPA / NIEHS)
